High-throughput results: PubChem, National Center for Advancing Translational Sciences (NCATS)
aSyn yeast inh: alpha-synuclein toxicity inhibition in yeast | Potency, µM (series often up to 46.1 µM), for inactives: top-dose growth rescue (activation), hits mostly activators | hit rate 0.14% among 370,000 | AID 652106 | Yeast expressing alpha-synuclein, growth rescue, BacTiter-Glo, 24 h; also: % of control where 0% means no effect; nearly all actives have a fitted effect of over 65% in size
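Galactose-induced alpha-syn yeast (OD600=0.02, raffinose-pregrown) + pinned cpd, 24 hr, 30 deg C; growth by BacTiter-Glo luminescence. Growth restoration scores as activation.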
A-T KAP1 phos: potential ataxia-telangiectasia treatment; F2112 A-T fibroblasts, KAP-1 phosphorylation AlphaLISA; neocarzinostatin DNA damage 30 min before lysis; Potency, µM (series often up to 57.5 µM), for the others: at the highest dose activation, most hits filed as activators; hit rate 0.19% among 320,000; also: % of control where 0% means no effect; nearly all actives have a fitted effect of over 45% in size
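ATM-like activity read as KAP-1 phosphorylation via AlphaLISA donor/acceptor antibody pairs after lysis and 6 hr at 25C. Cells were ATM-null patient fibroblasts (F2112, hTERT), dosed 60 min, then exposed to the DSB inducer NCS for 30 min.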
Mito fusion yeast: mitochondrial division inhibition or fusion activation. hit rate 0.23% among 320,000. S. cerevisiae fusion-defective mutant growth rescue, CellTiterGlo 48 h. Potency, µM (doses to about 46.1 µM), without a hit: at the top dose growth rescue (activation), usual class: activators; also: % of control where 0% means no effect; nearly all actives have a fitted effect of over 45% in size
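Temperature-sensitive fusion-defective S. cerevisiae (e.g. fzo1-1, mgm1-5) were grown with compound in YPEG medium (3% ethanol, 3% glycerol) for 48 hours at 37C. Growth rescue was measured as viability by CellTiterGlo luminescence after 10 minutes at ambient.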
TDP43 rescue: rescues yeast growth from TDP-43 toxicity | TDP-43 expressing yeast growth rescue, BacTiter-Glo, 24 h | Potency, µM (highest dose often 46.1 µM), for inactives: top-dose growth rescue (activation), actives largely listed as activators | hit rate 1.8% among 410,000 | AID 652104; also: % of control where 0% means no effect; nearly all actives have a fitted effect of over 50% in size
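Luminescence from BacTiter-Glo reports growth of TDP-43-expressing yeast after 24 hr at 30 deg C with compound. Cells were raffinose-pregrown to mid-log, then seeded in galactose medium at OD600=0.02.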
Abeta rescue: restores growth of yeast expressing A-beta42 peptide | yeast expressing A-beta42, growth rescue, OD600, 48 h; response scale: 0% DMSO, 100% iron-clioquinol control | Potency, µM (top dose mostly 46.1 µM), hits mostly activators | hit rate 0.063% among 410,000 | AID 1347071; also: nearly all actives have a fitted effect of over 55% in size
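Yeast growth medium received pinned compounds, then yeast cells expressing toxic A-beta were added; plates incubated at 30 C for 48 hr. Growth read as absorbance at 600 nm, normalized to DMSO and equimolar FeCl3 plus clioquinol controls.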
FUS yeast rescue: FUS proteinopathy suppression in yeast | S. cerevisiae FUS-expressing, growth rescue, OD600, 24 h | Potency, µM (top dose mostly 76.6 µM), most hits filed as activators | hit rate 0.24% among 390,000 | AID 1347120;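 also: plate controls were DMSO vehicle for no effect and reference control for full effect; nearly all actives have a fitted effect of over 55% in size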
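Quantitative HTS measuring growth restoration of FUS-toxic yeast. Galactose-induced cells (OD 0.005) were exposed 24hr at 30C to compounds at several concentrations, then absorbance at 600 nm was recorded.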
Numbers without * were called inactive; i = inactive; ? = inconclusive; / = not tested or not shown; [ ] = remark or other dose. Compounds with a hit are over-represented: about 2.4% of the library has one in this group of screens. Calls follow the shape of the dose curve; as a rule, active = well fitted curve in the direction sought with a large enough effect; inconclusive = small, poorly fitted or top-dose-only effect, or another doubt; inactive = no such curve, though single readings can be large; an effect the other way counts as inactive or inconclusive. Potency is read from the fitted curve at half-maximal effect.

SMILES | aSyn yeast inh | A-T KAP1 phos | Mito fusion yeast | TDP43 rescue | Abeta rescue | FUS yeast rescue
CCCCCCCCCCOC(=O)Cn1c(COc2ccccc2)[n+](C)c2ccccc21 | -13% | 2% | -61% | -84% | i | i
CC(C)C[C@H](NC1(C(=O)NC2CCCCC2)CCCCC1)C(=O)NCCc1c[nH]c2ccccc12 | / | / | / | / | / | i
CN(C(=O)C1Cc2c(-c3ccccc3Oc3ccccc3)ccnc2O1)c1ccccc1 (stereo not drawn) | 0% | / | / | ? | i | ?
CCOc1ccccc1NC(=O)c1ccc2ccccc2c1 | -3% | 9% | -1% | 6.3µM* | i | i
O=C(O)CN1C(=O)/C(=C\C(Br)=C\c2ccccc2)SC1=S | 17% | 3% | -32% | 13µM* | i | i
CCOC(=O)C1CCCCN1C(=O)[C@@H]1CC=C[C@@H]2CCN(c3ccccc3)C(=O)[C@@H]21 (stereo partly drawn) | / | / | / | / | / | i
Cc1cc(C)cc(NC(=S)NCc2cccs2)c1 | -4% | 9% | 5% | 5% | i | /
COc1ccc(NC(=O)CN(C)S(=O)(=O)c2ccc3c(c2)CCCN3C(C)=O)cc1Cl | / | / | / | 20% | i | i
COc1ccccc1C(=O)NCCc1csc(-c2ccc(C(F)(F)F)cc2)n1 | / | / | / | 25µM* | i | ?
Cc1cccc(C)c1Nc1n[nH]c(=S)s1 | 2% | / | / | ? | i | i
CC(C)Cc1cc(C(=O)N2CCCC(C(=O)c3cc(F)ccc3F)C2)no1 (stereo not drawn) | -4% | 4% | 11µM* | ? | i | i
Fc1cccc(Nc2ncnc3sccc23)c1 | -8% | 4% | -49% | 20µM* | i | i
COc1ccc(C(=O)O)cc1NCc1ccc(C)s1 | 14% | 2% | -7% | 3.2µM* | i | i
O=[N+]([O-])c1ccc(Nc2ccccc2F)nc1 | -1% | 0% | -3% | 18µM* | i | i
Cc1cccc(N2CCN(C3=NC(=O)C(=C4CCCCC4)S3)CC2)c1 | / | 9% | 10% | 7.1µM* | i | i
C[C@@]12C(=O)Nc3ccc(F)cc3C(=O)N1[C@H]1c3cc(Cl)ccc3OC[C@@H]1[C@@H]2c1ccccc1 | -3% | -2% | / | 18µM* | i | i
O=C(COC(=O)c1ccc(Sc2ncn[nH]2)c([N+](=O)[O-])c1)Nc1ccc(Cl)c(Cl)c1 | / | / | / | / | / | i
O=C1OC(c2cccc3c(F)cccc23)c2ccccc21 (stereo not drawn) | 8% | / | / | 20µM* | i | i
NCCc1nnc(SCc2ccc(Cl)cc2)o1 | / | / | / | 28% | i | i
CCn1c(NC(=O)c2ccccc2)nc2ccccc21 | 3% | -1% | 2% | ? | i | i
Cc1cc(SCC(=O)c2ccc(O)c(O)c2)nc2ccccc12 | ? | 4% | 3% | 22µM* | i | i
CNC(=S)Nc1ccc(C23CC4CC(CC(C4)C2)C3)cc1 | -7% | -2% | 11% | -6%[0.397 µM] | 7.1µM* | i
N/C(=N\OC(=O)c1ccc(Cl)cc1Cl)c1ccncc1 | -7% | 0% | -6% | 20% | i | i
COc1ccc([C@H]2CC(=O)C=C(c3ccc(OC)cc3OC)C2)cc1 | 12% | 6% | ? | 0% | i | ?
CC(=O)N1c2ccccc2Oc2cc3ccccc3cc21 | 9% | 3% | 30% | 13µM* | i | i
SMILES | aSyn yeast inh | A-T KAP1 phos | Mito fusion yeast | TDP43 rescue | Abeta rescue | FUS yeast rescue
CC(C)(C)NC(=S)Nc1ccc(Br)cc1 | -18% | 6% | -5% | 16µM* | i | i
CCCCCOC(=O)c1c(N)n(CCOC)c2nc3ccccc3nc12 | 3% | 1% | 8% | 18µM* | i | i
CCCn1c(CN2CCN(c3ccc(OC)cc3)CC2)nc2c1c(=O)[nH]c(=O)n2C | / | / | / | -1% | i | i
Cc1ccc(C(C)C)c(OCC(=O)N/N=C/c2ccc(S(=O)(=O)O)o2)c1 | -2% | 14µM* | 2% | 0% | i | i
COc1cc(NC(=O)c2ccccc2Cl)c2ncccc2c1 | 3% | 5% | -8% | 20µM* | i | i
O=C(CSc1ncnc2sccc12)NCc1ccc2c(c1)OCO2 | ? | 3% | -1% | 16µM* | i | i
COc1cc(OC)c(NC(=O)c2sc3nc4n(c(=O)c3c2C)CCCC4)cc1Cl | / | / | / | ? | i | i
CCOc1cc(C=NN=C2c3ccccc3-c3ccccc32)ccc1O | 22% | / | / | 14µM* | i | /
Cc1ccc(C)c(Sc2ccc(NC(=O)CCN3C(=O)NC4(CCCC4)C3=O)cc2)c1 | 1% | -11% | -4% | 12% | i | ?
CC(CNC(=O)Cn1ncc2c3ccccc3n(Cc3cccc(Cl)c3)c2c1=O)c1ccccc1 (stereo not drawn) | / | / | / | 1%[9.22 µM] | i | i
N#C/C(=C\Nc1ccccc1O)c1nc2ccccc2o1 | -40% | -3% | ? | 7.1µM* | i | i
CCC(Oc1ccccc1)C(=O)Nc1nnc(S(=O)(=O)N(CC)CC)s1 (stereo not drawn) | / | / | / | 6% | i | i
COc1ccccc1N1CCN(C(=O)c2oc3ccc(Br)cc3c2C)CC1 | 4% | 17% | ? | 18µM* | i | i
